Measurements as given in PubChem BioAssay (Tox21).
Records with an inconclusive call do not appear. The source made the active and inactive calls. Unless noted, calls come from the whole dose curve.

Tests used:
[1] = target: Peroxisome proliferator-activated receptor delta (Homo sapiens) (UniProt Q03181); assay: qHTS assay to identify small molecule agonists of the peroxisome proliferator-activated receptor delta (PPARd) signaling pathway (AID 743212);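 note: HEK293H cells with PPARd UAS beta-lactamase reporter GeneBLAzer system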
Chain of Peroxisome proliferator-activated receptor delta (Homo sapiens) (Q03181 whole entry, looked up): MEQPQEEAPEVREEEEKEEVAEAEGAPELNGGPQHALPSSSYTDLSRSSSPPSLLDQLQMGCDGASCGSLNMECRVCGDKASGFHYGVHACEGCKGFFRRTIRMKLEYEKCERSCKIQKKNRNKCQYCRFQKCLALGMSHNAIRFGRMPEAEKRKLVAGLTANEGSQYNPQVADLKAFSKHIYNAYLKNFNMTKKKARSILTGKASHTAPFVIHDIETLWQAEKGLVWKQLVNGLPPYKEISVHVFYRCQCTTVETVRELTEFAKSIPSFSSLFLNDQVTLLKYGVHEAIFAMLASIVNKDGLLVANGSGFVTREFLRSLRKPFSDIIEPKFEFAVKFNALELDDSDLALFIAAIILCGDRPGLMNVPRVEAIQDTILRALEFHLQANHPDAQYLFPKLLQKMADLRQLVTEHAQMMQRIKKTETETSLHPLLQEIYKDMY
In short: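 Beta-lactamase reporter read by fluorescence (LiveBLAzer B/G FRET, 2 h, room temperature). Test agents, in DMSO, incubated at 37 C with PPARd-bla HEK293H cells.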

[2] = qHTS assay to identify small molecule antagonists of the peroxisome proliferator-activated receptor delta (PPARd) signaling pathway - cell viability counter screen (AID 743213; active = well fitted curve in the direction sought with a large enough effect in the repeat runs; an effect the other way counts as inactive or inconclusive; note: nearly all actives have a fitted effect of over 50% in size)
In short: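 HEK293H cells with the PPARd UAS-bla reporter, co-treated 17 h at 37 C with compounds and L165041 (300 nM final), were lysed with CellTiter-Glo. Luminescence indicated viable cell content.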

[3] = target: Peroxisome proliferator-activated receptor delta (Homo sapiens) (UniProt Q03181); assay: qHTS assay to identify small molecule antagonists of the peroxisome proliferator-activated receptor delta (PPARd) signaling pathway (AID 743215; active = well fitted inhibition curve with a large enough effect in the signal ratio in the repeat runs, not every such curve was filed as active; the % refers to the signal ratio;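 note: cells stimulated with agonist L165041 at 300 nM final during compound exposure; series mostly up to about 62 µM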)
In short: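 Fluorescence from cleaved LiveBLAzer B/G FRET substrate (2 h, room temperature) reports PPARd-driven beta-lactamase in HEK293H UAS-bla cells. Cells had been treated 17 h at 37 C with compound plus 300 nM final L165041.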

[4] = qHTS assay to identify small molecule agonists of the farnesoid-X-receptor (FXR) signaling pathway - cell viability counter screen (AID 743218; active = well fitted curve in the direction sought with a large enough effect in the repeat runs; an effect the other way counts as inactive or inconclusive; note: nearly all actives have a fitted effect of over 45% in size)
In short: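 Readout: CellTiter-Glo luminescence, 30 min RT, multiplexed after the FXR-bla FRET reading. HEK 293T FXR-UAS-bla cells received compound 5 h post-plating and were incubated 16 h at 37 C.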

[5] = qHTS assay to identify small molecule antagonists of the farnesoid-X-receptor (FXR) signaling pathway - cell viability counter screen (AID 743221; active = well fitted cell-killing curve with a large enough effect in the repeat runs, not every such curve was filed as active; note: nearly all actives have a fitted effect of over 50% in size)
In short: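 Cytotoxicity counter screen run in the FXR-bla reporter wells: HEK 293T cells exposed to compound with 50 uM (final) chenodeoxycholic acid for 16 h, 37 C, then viability measured by CellTiter-Glo luminescence after 30 min, room temperature.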

[6] = target: Vitamin D3 receptor (Homo sapiens) (UniProt P11473); assay: qHTS assay to identify small molecule agonists of the vitamin D receptor (VDR) signaling pathway (AID 743222)
Chain of Vitamin D3 receptor (Homo sapiens) (P11473 whole entry, looked up): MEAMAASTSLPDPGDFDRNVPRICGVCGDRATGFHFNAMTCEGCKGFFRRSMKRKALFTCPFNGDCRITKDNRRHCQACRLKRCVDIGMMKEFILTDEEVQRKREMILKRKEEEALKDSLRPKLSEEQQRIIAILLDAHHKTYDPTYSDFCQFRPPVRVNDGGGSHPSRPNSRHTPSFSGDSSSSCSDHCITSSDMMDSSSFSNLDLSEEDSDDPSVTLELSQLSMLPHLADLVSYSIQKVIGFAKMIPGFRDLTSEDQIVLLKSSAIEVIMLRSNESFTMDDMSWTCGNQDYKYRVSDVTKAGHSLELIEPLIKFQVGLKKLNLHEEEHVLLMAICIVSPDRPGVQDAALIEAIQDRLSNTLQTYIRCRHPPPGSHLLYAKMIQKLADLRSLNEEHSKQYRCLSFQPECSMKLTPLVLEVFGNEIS
In short: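 Following 4 h attachment at 37C, VDR-bla cells (2,000 per well) received DMSO-dissolved compounds or controls. After 16 h incubation, LiveBLAzer B/G FRET substrate was added and fluorescence read 2 h later at room temperature.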

[7] = target: Vitamin D3 receptor (Homo sapiens) (UniProt P11473); assay: qHTS assay to identify small molecule antagonists of the vitamin D receptor (VDR) signaling pathway (AID 743223; active = well fitted inhibition curve with a large enough effect in the signal ratio in the repeat runs, not every such curve was filed as active; the % refers to the signal ratio)
In short: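 Antagonist mode: compound added to VDR-bla cells alongside agonist 1alpha,25-dihydroxyvitamin D3 (3 nM final), incubation 16 h at 37C. Read-out is LiveBLAzer FRET fluorescence, 2 h at room temperature.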

[8] = qHTS assay to identify small molecule agonists of the vitamin D receptor (VDR) signaling pathway - cell viability counter screen (AID 743224; active = well fitted curve in the direction sought with a large enough effect in the repeat runs; an effect the other way counts as inactive or inconclusive; note: series mostly up to about 63 µM; nearly all actives have a fitted effect of over 50% in size)
In short: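 In parallel with the bla FRET readout, cytotoxicity toward VDR-bla cells after 16 h compound exposure was assessed by CellTiter-Glo, with luminescence recorded after a 30 min room-temperature incubation.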

[9] = qHTS assay to identify small molecule antagonists of the vitamin D receptor (VDR) signaling pathway - cell viability counter screen (AID 743225; active = well fitted curve in the direction sought with a large enough effect in the repeat runs; an effect the other way counts as inactive or inconclusive; note: nearly all actives have a fitted effect of over 50% in size)
In short: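 Cytotoxicity counter screen read by CellTiter-Glo luminescence (30 min, room temperature) in the same wells as the VDR-bla antagonist readout. HEK 293T VDR-UAS-bla cells had 16 h at 37C with compound and 3 nM (final) 1-alpha,25-dihydroxyvitamin D3, then 2 h with FRET substrate.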

[10] = qHTS assay to identify small molecule agonists of the NFkB signaling pathway (AID 1159509; active = well fitted curve in the direction sought with a large enough effect in the signal ratio in the repeat runs, not every such curve was filed as active; the % refers to the signal ratio; note: series mostly up to about 61 µM)
In short: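 Readout: FRET fluorescence, 405 nm excitation, 460/530 nm emission; beta-lactamase expression disrupts FRET. Cells: ME-180 stably carrying NF-kB-driven bla reporter. Compound exposure 5 hr, 37 C, 5% CO2.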

[11] = qHTS assay to identify small molecule agonists of the NFkB signaling pathway - cell viability counter screen (AID 1159515); note: series mostly up to about 61 µM; nearly all actives have a fitted effect of over 55% in size
In short: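 Plate 2,000 NFkB-bla ME-180 cells/well; incubate overnight. Add compounds, 5 hr at 37 C. Add FRET substrate, 1.5 hr RT. Add CellTiter-Glo, 30 min RT; read luminescence.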

[12] = qHTS assay to identify small molecule agonists of the endoplasmic reticulum stress response signaling pathway (AID 1159516; active = well fitted activation curve with a large enough effect in the signal ratio in the repeat runs, not every such curve was filed as active; the % refers to the signal ratio)
In short: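 Beta-lactamase expression from the ER stress response element in HeLa reporter cells is quantified with the LiveBLAzer B/G FRET substrate, read at 405 nm excitation after 2 hr at room temperature, following 5 hr compound treatment at 37 C.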

[13] = qHTS assay to identify small molecule agonists of the endoplasmic reticulum stress response signaling pathway - cell viability counter screen (AID 1159517)
In short: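 Cytotoxicity of test compounds toward ESRE-bla HeLa cells was assessed after 5 hr exposure. The luminescent CellTiter-Glo signal was measured 30 min after reagent addition.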

[14] = qHTS assay to identify small molecule antagonists of the retinoid-related orphan receptor gamma (ROR-gamma) signaling pathway - cell viability counter screen (AID 1159520; active = well fitted curve in the direction sought with a large enough effect in the repeat runs; an effect the other way counts as inactive or inconclusive; note: nearly all actives have a fitted effect of over 50% in size)
In short: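 Tet-on ROR gamma CHO cells (1,000/well) were plated 4 hr, given compounds in DMSO for 2 hr at 37 C, then induced with 1 uM final doxycycline for 16 hr. Viability was read as ATP by CellTiter-Glo luminescence after 30 min.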

[15] = target: Nuclear receptor ROR-gamma (Homo sapiens) (UniProt P51449); assay: qHTS assay to identify small molecule antagonists of the retinoid-related orphan receptor gamma (ROR-gamma) signaling pathway (AID 1159521; active = well fitted curve in the direction sought with a large enough effect in the repeat runs; an effect the other way counts as inactive or inconclusive)
In short: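 Antagonist read-out: drop in luminescence (ONE-Glo) from an RORE-LUC reporter in CHO cells with doxycycline-inducible ROR-gamma; 2 hr compound pretreatment, 1 uM doxycycline, 16 hr incubation at 37 C.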

[16] = qHTS assay to identify small molecule agonists of the AP-1 signaling pathway - cell viability counter screen (AID 1159525); note: nearly all actives have a fitted effect of over 55% in size
In short: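 Each titration point was normalised to DMSO and tetra n-octyl ammonium bromide controls. The read was Cell Titer Glo luminescence after 30 min at RT, following 5 h compound exposure of ME-180 AP-1-bla cells at 37 °C.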

[17] = qHTS assay to identify small molecule agonists of the AP-1 signaling pathway (AID 1159526)
[18] = target: Retinoic acid receptor RXR-alpha (Homo sapiens) (UniProt P19793); assay: qHTS assay to identify small molecule agonists of the RXR signaling pathway (AID 1159527); note: nearly all actives have a fitted effect of over 35% in size
Chain of Retinoic acid receptor RXR-alpha (Homo sapiens) (P19793 whole entry, looked up): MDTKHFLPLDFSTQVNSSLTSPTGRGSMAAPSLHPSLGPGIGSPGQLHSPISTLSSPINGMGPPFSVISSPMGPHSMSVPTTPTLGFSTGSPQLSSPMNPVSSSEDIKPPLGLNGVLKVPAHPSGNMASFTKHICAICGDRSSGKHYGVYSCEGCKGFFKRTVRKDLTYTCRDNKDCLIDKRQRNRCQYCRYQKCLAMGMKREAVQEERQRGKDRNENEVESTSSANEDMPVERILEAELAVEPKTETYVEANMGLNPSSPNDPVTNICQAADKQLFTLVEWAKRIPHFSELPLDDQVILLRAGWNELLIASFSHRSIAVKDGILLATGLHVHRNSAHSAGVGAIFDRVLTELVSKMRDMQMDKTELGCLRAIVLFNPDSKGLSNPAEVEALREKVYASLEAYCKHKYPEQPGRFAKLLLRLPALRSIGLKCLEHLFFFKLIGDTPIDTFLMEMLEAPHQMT
In short: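 Agonist-mode beta-lactamase reporter assay: HEK 293T RXR-alpha-UAS-bla cells treated 16 hr at 37 C with compounds, 9-cis retinoic acid as positive control. LiveBLAzer FRET substrate, 405 nm excitation, 460/530 nm emission.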

[19] = target: Bile acid receptor (Homo sapiens) (UniProt Q96RI1); assay: qHTS assay to identify small molecule antagonists of the farnesoid-X-receptor (FXR) signaling pathway (AID 743217; active = well fitted inhibition curve with a large enough effect in the signal ratio in the repeat runs, not every such curve was filed as active; the % refers to the signal ratio)
Chain of Bile acid receptor (Homo sapiens) (Q96RI1 whole entry, looked up): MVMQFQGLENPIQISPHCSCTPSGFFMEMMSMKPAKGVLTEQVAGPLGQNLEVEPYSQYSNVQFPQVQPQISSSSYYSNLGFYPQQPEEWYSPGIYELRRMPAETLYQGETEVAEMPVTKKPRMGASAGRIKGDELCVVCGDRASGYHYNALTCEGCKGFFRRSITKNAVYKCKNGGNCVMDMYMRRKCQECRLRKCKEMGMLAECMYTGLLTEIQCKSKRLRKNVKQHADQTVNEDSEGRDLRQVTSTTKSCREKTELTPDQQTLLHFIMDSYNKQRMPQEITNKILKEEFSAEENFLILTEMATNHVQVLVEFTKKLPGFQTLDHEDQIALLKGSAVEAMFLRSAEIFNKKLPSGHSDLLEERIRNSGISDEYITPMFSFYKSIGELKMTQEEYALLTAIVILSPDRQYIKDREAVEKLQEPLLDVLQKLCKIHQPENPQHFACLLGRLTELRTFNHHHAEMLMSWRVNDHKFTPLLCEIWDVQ
In short: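 FRET fluorescence after 2 h room-temperature LiveBLAzer loading gives the readout. Prior step: FXR-bla HEK 293T cells, seeded and incubated 5 h, received test compounds plus 50 uM final CDCA for 16 h at 37 °C.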

[20] = target: Bile acid receptor (Homo sapiens) (UniProt Q96RI1); assay: qHTS assay to identify small molecule agonists of the farnesoid-X-receptor (FXR) signaling pathway (AID 743220; active = well fitted activation curve with a large enough effect in the signal ratio in the repeat runs, not every such curve was filed as active; the % refers to the signal ratio)
In short: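 FXR-UAS-bla HEK 293T cells carrying a UAS-driven beta-lactamase reporter were plated for 5 h at 37C/5% CO2, then exposed to DMSO-dissolved Tox21 10K compounds for 16 h at 37C. A LiveBLAzer B/G FRET substrate was loaded for 2 h at room temperature before fluorescence reading.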

Measured: Potency

CCCCCCCCC(=O)OCC
not listed: [19] | [20]
inactive: all other assays above

Cc1ccccc1C(=O)N1CC/C(=N\OS(=O)(=O)O)c2ccc(Cl)cc21
not listed: [7] | [9] | [19] | [20]
inactive: all other assays above

CN(C1CCCCC1)S(=O)(=O)c1ccccc1N
inactive: all assays above

CCCCCCCCOC(C)=O
not listed: [5] | [7] | [9] | [19] | [20]
inactive: all other assays above

F[Si-2](F)(F)(F)(F)F
not listed: [19]
inactive: all other assays above

Cn1c(=O)c2c(ncn2CC2OCCO2)n(C)c1=O
not listed: [6] | [7]
inactive: all other assays above

Nc1cc(C(=O)O)ccc1Cl
inactive: all assays above

CCC(CO)CO
not listed: [7] | [19] | [20]
inactive: all other assays above

Cc1nc(C)nc(N2C[C@@H](C)N(c3ccnc([C@@H](C)O)n3)[C@@H](C)C2)n1
not listed: [1] | [3]
inactive: all other assays above

O=S(=O)(O)c1cc(O)ccc1O
not listed: [4] | [5] | [19] | [20]
inactive: all other assays above

Nc1ccc(C(=O)OCC(O)CO)cc1 (stereo not drawn)
not listed: [1] | [3] | [9] | [19] | [20]
inactive: all other assays above

CCCCCN(CCCOC)C(=O)C(CCC(=O)O)NC(=O)c1ccc(Cl)c(Cl)c1 (stereo not drawn)
not listed: [4] | [19] | [20]
inactive: all other assays above

COCC(=O)Nc1c(I)c(C(=O)NCC(O)CO)c(I)c(C(=O)N(C)CC(O)CO)c1I (stereo not drawn)
not listed: [4] | [6] | [7] | [19] | [20]
inactive: all other assays above

CCCCCCCCCCCCCCCC(=O)NCCO
not listed: [1] | [3]
inactive: all other assays above

C1=CCC(c2ccccc2)CC1 (stereo not drawn)
not listed: [4] | [19] | [20]
inactive: all other assays above

CCOC(=O)C(=O)c1csc(NC=O)n1
not listed: [1]
inactive: all other assays above

CC(C)COC(=O)CC(C(=O)OCC(C)C)S(=O)(=O)O (stereo not drawn)
not listed: [3] | [7] | [19] | [20]
inactive: all other assays above

CCC(=O)c1ccc(O)cc1
not listed: [1] | [3]
inactive: all other assays above

CC(=O)Nc1ncc([N+](=O)[O-])s1
not listed: [2] | [3] | [4] | [5] | [7]
inactive: all other assays above

NS(=O)(=O)c1cc2c(cc1Cl)NC(CC1CCCC1)NS2(=O)=O (stereo not drawn)
not listed: [1] | [3] | [8]
inactive: all other assays above

C[C@H](CCC(=O)O)[C@H]1CC[C@H]2[C@@H]3[C@H](O)C[C@@H]4C[C@H](O)CC[C@]4(C)[C@H]3C[C@H](O)[C@]12C
not listed: [1] | [3] | [6] | [7]
inactive: all other assays above

Cc1cc(C)cc([N+](=O)[O-])c1
not listed: [2] | [5] | [9]
inactive: all other assays above

CC(C)C(=O)c1ccccc1
not listed: [1] | [4] | [5] | [6] | [7] | [19] | [20]
inactive: all other assays above

CO/N=C(/C(=O)N[C@@H]1C(=O)N2C(C(=O)O)=C(Cn3nnc(C)n3)CS[C@H]12)c1csc(N)n1
not listed: [1] | [3] | [9]
inactive: all other assays above

COc1ccc(OC)c(NC(=O)CC(C)=O)c1
not listed: [3] | [19] | [20]
inactive: all other assays above

C=CCOCC(CO)(COCC=C)COCC=C
not listed: [4] | [19] | [20]
inactive: all other assays above

COc1ccc(N=Nc2cc(C)c(N=Nc3ccc(S(=O)(=O)O)cc3)cc2OC)cc1
not listed: [3] | [6] | [19] | [20]
inactive: all other assays above

O=S1(=O)CCCC1
not listed: [1] | [3] | [4]
inactive: all other assays above

Nc1cc(S(=O)(=O)O)ccc1S(=O)(=O)O
not listed: [3]
inactive: all other assays above

O=S(=O)(O)SSS(=O)(=O)O
not listed: [1] | [6] | [7] | [9] | [19] | [20]
inactive: all other assays above

C1=C\CC/C=C\CC/1
not listed: [1] | [5] | [19] | [20]
inactive: all other assays above
